Reference: the supplement of paper PMC11732987, “Enantioselective OTUD7B fragment discovery through chemoproteomics screening and high-throughput optimisation” (Communications Chemistry, 2025)

Assays:
Test in all cases: log2 ratio of Biotin-Ahx-Ub-VS probe labelling (fragment/DMSO); higher = less target engagement (more negative = stronger competition), active = hit call of the paper (q ≤ 0.05, log2 ratio ≤ -1)
Conditions in all cases: compound concentration: 200 uM; treatment time: 3 h
USP19 = biological target: T1, USP19 (UniProt O94966)
T1 sequence (whole entry): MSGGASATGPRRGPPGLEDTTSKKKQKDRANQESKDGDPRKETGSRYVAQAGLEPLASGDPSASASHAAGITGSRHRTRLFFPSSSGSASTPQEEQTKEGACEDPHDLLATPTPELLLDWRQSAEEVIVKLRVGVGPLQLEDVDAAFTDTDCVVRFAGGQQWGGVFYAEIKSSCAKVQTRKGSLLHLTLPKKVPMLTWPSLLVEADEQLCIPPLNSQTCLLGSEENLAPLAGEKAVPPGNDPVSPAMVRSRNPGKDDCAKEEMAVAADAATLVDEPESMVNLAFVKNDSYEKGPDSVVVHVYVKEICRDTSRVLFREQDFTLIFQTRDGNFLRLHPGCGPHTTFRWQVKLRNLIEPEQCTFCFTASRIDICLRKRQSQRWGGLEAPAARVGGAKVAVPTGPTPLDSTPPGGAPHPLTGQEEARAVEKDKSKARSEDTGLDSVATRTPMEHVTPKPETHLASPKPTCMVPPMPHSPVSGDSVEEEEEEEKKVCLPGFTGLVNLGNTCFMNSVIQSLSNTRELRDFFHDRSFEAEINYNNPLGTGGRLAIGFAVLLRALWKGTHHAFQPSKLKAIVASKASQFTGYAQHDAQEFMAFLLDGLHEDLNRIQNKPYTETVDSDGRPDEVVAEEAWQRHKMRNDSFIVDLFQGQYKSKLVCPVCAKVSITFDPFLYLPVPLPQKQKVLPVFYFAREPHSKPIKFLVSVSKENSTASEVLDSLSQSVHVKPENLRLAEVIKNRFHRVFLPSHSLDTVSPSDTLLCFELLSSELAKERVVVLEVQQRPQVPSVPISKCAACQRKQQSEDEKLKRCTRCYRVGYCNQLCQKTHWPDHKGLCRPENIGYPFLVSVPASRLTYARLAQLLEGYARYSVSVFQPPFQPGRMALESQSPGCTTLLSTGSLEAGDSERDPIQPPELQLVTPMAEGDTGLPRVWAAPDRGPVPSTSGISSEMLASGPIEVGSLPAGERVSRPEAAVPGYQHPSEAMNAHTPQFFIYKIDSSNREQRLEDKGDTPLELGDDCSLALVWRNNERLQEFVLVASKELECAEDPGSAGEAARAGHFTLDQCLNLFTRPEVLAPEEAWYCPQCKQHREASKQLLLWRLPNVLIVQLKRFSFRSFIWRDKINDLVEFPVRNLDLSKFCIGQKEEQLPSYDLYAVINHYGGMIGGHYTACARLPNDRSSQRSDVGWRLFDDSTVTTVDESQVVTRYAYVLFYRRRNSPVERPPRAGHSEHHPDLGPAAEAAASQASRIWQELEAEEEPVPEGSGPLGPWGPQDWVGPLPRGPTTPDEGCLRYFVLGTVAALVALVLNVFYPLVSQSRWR
In short: (§1)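 Labelled DUBs from HEK293T lysate were NeutrAvidin-enriched, digested with LysC and trypsin, and run by diaPASEF LC-MS/MS. Before that, each 495 µg sample in Tris/CHAPS/IGEPAL buffer with protease inhibitors was treated in triplicate with fragment at 200 µM or vehicle for 3 h, then with Biotin-Ahx-Ub-VS at 0.5 µM final for 1 h. Values are average log2 ratios of fragment over vehicle by unpaired t-test, based on global-median-normalised Spectronaut label-free quantities from proteins with ≥2 unique peptides.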

USP22 = biological target: T2, USP22 (UniProt Q9UPT9)
T2 sequence (whole entry): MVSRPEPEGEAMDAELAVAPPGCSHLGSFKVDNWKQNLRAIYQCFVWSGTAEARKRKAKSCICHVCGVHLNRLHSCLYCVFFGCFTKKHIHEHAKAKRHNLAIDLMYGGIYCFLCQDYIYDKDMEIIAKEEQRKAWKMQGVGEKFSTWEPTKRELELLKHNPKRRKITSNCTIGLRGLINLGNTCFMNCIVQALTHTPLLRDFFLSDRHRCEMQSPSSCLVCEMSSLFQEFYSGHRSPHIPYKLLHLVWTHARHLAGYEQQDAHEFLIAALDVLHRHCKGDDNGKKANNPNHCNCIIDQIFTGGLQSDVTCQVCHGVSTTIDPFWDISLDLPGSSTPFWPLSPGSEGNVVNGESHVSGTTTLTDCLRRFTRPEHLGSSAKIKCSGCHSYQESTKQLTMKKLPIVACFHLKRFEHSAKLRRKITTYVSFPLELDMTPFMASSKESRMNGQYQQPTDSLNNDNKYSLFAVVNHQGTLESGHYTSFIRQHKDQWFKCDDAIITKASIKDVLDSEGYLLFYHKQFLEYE
In short: as §1

USP24 = USP24 (UniProt Q9UPU5)
In short: as §1

USP25 = biological target: T3, USP25 (UniProt Q9UHP3)
T3 sequence (whole entry): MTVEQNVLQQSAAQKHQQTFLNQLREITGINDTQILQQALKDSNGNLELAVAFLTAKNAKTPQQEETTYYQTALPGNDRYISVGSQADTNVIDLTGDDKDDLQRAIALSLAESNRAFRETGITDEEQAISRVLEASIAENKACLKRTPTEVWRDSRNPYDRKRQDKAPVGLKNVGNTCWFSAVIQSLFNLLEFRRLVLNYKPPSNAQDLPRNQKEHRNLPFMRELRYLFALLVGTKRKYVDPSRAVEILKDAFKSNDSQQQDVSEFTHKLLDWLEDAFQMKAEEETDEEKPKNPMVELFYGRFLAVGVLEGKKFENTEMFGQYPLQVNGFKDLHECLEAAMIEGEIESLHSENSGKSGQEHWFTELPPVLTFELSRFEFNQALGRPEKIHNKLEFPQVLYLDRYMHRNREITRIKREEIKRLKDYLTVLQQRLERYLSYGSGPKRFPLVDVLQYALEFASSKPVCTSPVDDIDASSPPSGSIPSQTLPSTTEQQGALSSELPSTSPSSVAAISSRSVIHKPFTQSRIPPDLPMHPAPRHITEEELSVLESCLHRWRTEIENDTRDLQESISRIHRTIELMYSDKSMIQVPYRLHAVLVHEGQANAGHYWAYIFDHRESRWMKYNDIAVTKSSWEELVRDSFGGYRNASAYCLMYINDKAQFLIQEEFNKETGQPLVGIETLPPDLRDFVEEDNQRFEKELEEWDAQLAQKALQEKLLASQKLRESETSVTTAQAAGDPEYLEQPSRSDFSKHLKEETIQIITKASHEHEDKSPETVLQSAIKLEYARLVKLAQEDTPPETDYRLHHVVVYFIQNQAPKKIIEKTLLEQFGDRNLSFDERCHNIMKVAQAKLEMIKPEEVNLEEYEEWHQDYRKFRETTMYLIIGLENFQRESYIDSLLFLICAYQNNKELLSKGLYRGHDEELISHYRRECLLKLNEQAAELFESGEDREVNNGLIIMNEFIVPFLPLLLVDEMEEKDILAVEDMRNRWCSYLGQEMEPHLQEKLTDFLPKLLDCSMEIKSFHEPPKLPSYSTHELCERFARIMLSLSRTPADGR
In short: as §1

USP28 = biological target: T4, USP28 (UniProt Q96RU2)
T4 sequence (whole entry): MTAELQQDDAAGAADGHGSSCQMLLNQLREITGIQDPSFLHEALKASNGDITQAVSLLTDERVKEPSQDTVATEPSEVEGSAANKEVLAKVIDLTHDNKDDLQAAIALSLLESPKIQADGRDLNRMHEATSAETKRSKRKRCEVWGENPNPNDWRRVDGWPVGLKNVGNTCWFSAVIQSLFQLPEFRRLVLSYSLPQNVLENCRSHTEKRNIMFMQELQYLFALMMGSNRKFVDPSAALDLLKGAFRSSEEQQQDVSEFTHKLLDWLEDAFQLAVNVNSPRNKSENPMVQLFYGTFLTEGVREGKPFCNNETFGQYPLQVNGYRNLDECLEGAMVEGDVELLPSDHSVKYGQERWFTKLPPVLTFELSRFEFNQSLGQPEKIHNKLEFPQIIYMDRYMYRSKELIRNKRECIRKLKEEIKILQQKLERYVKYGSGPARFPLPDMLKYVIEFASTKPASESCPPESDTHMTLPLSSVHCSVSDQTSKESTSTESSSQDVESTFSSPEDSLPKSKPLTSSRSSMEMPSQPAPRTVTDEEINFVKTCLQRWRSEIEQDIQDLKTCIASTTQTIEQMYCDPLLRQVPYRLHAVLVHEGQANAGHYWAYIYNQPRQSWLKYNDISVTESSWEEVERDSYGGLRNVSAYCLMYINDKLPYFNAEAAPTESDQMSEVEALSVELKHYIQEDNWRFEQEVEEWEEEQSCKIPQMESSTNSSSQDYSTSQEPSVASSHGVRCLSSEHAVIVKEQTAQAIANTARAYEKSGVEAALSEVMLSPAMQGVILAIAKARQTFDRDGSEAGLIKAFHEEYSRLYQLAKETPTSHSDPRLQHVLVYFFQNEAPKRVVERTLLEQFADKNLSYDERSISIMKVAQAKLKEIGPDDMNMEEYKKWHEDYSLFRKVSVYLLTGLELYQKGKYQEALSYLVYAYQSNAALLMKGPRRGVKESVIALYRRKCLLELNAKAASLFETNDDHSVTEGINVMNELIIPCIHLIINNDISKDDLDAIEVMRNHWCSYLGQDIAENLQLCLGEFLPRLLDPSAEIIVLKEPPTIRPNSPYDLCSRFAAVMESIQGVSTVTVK
In short: as §1

Measured: log2 ratio of Biotin-Ahx-Ub-VS probe labelling

USP24, sequence (Q9UPU5 whole entry): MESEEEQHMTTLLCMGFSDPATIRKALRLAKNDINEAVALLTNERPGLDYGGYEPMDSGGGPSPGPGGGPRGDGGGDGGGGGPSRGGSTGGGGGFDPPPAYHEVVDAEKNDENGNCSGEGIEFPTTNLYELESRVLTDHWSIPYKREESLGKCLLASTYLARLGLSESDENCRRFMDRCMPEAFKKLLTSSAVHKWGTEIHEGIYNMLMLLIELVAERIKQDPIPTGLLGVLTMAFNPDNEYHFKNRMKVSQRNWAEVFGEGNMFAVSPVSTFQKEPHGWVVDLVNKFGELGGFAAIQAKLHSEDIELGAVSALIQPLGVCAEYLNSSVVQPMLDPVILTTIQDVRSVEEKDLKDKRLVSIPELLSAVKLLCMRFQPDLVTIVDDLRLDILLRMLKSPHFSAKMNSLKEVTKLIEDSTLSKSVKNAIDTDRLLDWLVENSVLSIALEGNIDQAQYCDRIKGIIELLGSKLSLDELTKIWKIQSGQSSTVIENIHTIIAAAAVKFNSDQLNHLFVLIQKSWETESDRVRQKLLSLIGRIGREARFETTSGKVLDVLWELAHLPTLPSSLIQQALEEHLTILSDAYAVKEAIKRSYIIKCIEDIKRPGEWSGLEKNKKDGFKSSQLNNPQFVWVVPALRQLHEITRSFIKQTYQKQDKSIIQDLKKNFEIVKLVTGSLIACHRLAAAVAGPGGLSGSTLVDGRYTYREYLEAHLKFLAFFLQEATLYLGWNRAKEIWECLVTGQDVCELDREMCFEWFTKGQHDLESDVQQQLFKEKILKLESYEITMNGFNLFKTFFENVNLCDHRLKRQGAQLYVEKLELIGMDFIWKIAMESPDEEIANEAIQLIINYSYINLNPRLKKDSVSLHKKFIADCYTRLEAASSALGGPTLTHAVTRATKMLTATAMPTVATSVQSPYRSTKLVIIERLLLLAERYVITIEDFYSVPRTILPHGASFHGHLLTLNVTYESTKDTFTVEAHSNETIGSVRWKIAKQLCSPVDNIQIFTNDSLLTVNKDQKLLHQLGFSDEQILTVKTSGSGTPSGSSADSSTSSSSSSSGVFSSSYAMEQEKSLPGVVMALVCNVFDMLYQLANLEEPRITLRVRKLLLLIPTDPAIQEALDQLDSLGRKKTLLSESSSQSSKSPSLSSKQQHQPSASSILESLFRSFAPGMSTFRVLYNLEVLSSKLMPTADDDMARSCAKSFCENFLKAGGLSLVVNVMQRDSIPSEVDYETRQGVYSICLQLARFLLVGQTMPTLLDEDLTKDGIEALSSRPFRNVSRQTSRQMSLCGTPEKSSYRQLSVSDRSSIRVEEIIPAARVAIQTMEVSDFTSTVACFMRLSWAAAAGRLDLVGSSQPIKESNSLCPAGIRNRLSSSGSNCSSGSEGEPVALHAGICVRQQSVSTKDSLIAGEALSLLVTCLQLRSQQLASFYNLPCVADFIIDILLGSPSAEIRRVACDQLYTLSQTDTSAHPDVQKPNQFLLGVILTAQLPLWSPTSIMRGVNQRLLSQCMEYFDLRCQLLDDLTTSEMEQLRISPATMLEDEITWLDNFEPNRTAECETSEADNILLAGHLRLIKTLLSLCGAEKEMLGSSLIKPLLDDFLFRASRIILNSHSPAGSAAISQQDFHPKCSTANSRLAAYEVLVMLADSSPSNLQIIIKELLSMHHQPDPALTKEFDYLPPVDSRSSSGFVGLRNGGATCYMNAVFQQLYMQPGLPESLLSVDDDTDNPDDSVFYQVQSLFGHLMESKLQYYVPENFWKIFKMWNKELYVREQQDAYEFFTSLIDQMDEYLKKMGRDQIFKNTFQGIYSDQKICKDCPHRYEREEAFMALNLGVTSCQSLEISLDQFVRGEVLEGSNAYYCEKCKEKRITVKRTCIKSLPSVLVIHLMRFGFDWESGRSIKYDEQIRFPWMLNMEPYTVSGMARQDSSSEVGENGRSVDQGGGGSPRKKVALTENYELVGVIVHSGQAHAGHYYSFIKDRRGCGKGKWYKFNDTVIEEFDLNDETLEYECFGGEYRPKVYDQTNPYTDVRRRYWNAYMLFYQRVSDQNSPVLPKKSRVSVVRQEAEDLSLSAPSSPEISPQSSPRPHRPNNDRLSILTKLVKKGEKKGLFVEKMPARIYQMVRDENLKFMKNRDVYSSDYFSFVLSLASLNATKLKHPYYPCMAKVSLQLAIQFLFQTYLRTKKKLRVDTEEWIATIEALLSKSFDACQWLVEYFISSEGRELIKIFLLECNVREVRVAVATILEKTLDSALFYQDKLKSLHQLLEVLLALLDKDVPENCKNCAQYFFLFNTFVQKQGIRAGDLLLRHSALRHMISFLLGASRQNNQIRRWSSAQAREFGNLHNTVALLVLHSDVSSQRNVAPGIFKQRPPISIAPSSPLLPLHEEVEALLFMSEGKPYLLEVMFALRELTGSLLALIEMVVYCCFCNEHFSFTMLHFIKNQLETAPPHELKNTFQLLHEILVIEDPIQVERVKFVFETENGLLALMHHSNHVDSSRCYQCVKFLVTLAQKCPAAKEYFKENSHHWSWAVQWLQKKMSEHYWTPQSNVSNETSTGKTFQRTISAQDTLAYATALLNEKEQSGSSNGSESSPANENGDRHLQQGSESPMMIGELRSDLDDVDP

CCCn1nccc1NC(=O)CCl
inactive: USP19 -0.237 | USP22 0.165 | USP24 -0.693 | USP25 -0.184 | USP28 -0.445
